D1 agonist – agonists of human D1 dopamine receptor | P21728 | AID 504660 | activation, % at 2 µM | hit rate 1% among 360,000 | HEK293 T-REx D1 cells, calcium flux, agonist mode; also: 0% is about no effect
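Agonism was scored from calcium flux recorded over 180 s (1 read/s) after pintool compound addition, following a 10-cycle baseline. Cells were inducible force-coupled HEK293 TREx D1, plated overnight at 30 C and loaded with no-wash calcium dye.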
D1 antag – antagonists of human D1 dopamine receptor; hit rate 3.2% among 360,000; AID 504652; activity change, negative = inhibition, % at 10 µM; HEK293 TREx D1 cells, calcium flux, dopamine EC80; active compounds read low; in the data active = activity change below about -30%; also: % is scaled to controls: 0 for no effect and ±100 for the full control effect
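Compound effects on dopamine-evoked calcium signalling were measured in tetracycline-induced HEK293 Trex D1 cells. Dopamine at EC80 followed a 180 s compound pre-read, and fluorescence was tracked kinetically for 180 s more.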
D1 potentiator – enhances dopamine response at the human D1 receptor; HEK293 TREx D1 cells, calcium flux, dopamine EC20 potentiation; potentiation, % at 10 µM; P21728; hit rate 0.036% among 360,000; in the data active = potentiation above about 30%; also: 0% is about no effect
TRHR agonist – agonists of human TRH receptor | P34981 | TRHR cells, calcium flux fluo-8, FDSS agonist mode | activation, % at 2 µM | hit rate 0.18% among 360,000 | AID 493084; also: 0% is about no effect
Target sequence (P34981 whole entry, looked up): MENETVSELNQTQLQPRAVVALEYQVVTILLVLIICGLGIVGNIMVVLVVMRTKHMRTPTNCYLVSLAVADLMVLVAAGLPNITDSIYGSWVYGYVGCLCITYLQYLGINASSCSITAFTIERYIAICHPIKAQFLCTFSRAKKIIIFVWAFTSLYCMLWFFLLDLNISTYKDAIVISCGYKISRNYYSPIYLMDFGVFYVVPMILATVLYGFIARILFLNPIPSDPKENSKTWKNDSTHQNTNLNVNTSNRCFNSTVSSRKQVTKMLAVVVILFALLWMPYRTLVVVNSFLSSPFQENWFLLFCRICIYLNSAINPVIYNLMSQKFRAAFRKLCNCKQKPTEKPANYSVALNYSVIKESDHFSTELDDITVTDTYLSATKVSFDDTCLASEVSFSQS
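Steps: seed TRHR cells overnight; add fluo-8 no-wash Ca dye, RT 30 min–1.5 h; record 10 s baseline; pin-transfer compounds; monitor fluorescence 1 cycle/s for the agonist window. Calcium increases flag candidate agonists.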
TRHR PAM – allosterically enhances the human TRH receptor | P34981 | AID 493056 | TRHR cells, fluo-8 calcium fluorescence, EC20 TRH enhancement | enhancement, % at 2 µM | hit rate 0.66% among 360,000; in the data active = enhancement above about 30%; also: 0% is about no effect
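TRHR-expressing cells loaded with fluo-8 calcium dye were read kinetically (ex 480/em 530) during compound addition, then stimulated with an EC20 of TRH (10 nM final). Enhancement of the Gq-mediated intracellular calcium response was scored.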
An asterisk follows results filed as active; nt = no result given; ! = not active in a repeat. Sampled rows, rich in hits. Any-hit rate of the full collection: about 4.7%. Rule as the data show it, unless noted: active = activation above about 30%; inactive = the rest.

SMILES	D1 agonist	D1 antag	D1 potentiator	TRHR agonist	TRHR PAM
Cc1nn2c(=O)c3c4c(sc3nc2n1-c1ccccc1)COC(C)(C)C4	3	2	5	-1	40*
COc1ccccc1CCN1CCCC(CN(C)C(=O)c2ccco2)C1 (stereo unspecified)	2	-50*	-22	1	0
Cc1ccc(OC(C)C(=O)Nc2ccncc2)cc1C (stereo unspecified)	18	-32*	-8	0	23
O=C(Nc1cnccn1)Nc1ccccc1F	0	4	-1	0	-3
COCCn1nnnc1C(c1cccc(C(F)(F)F)c1)N1CCN(Cc2ccccc2)CC1 (stereo unspecified)	0	3	-4	1	1
COc1cnc(-c2ccccn2)nc1Sc1ccc(C)cc1	6	3	-3	0	5
Cc1cc(NC(=O)Cc2c(F)cccc2Cl)no1	-4	-30*	0	-1	-4
CCn1c(=O)cc(SCC(=O)NCc2ccc(Cl)cc2)c2ccccc21	3	15	-4	-1	-11
Cc1ccc(-c2nc(CNC(=O)Nc3ccccc3)c(C)o2)cc1	3	-1	-1	1	-1
O=C1c2cccc3c(N4CCCCC4)ccc(c23)C(=O)N1c1cccc(O)c1	300*	2	10	73*	5
O=C(COC(=O)c1ccccc1Cl)Nc1nccs1	45*	-5	-4	-1	2
COc1ccc(OC)c(N=CC2=C(O)CC(C)(C)CC2=O)c1	1	1	-7	0	6
CCOc1ccccc1NC(=O)CN(c1ccc(OC)cc1OC)S(=O)(=O)c1ccccc1[N+](=O)[O-]	5	-44*	-7	0	-6
COc1cccc(CN(CC(=O)NCc2ccc(F)cc2)C(=O)c2ccco2)c1	6	12	-7	1	-3
O=c1[nH]c2ccc(NCc3ccc(-c4ccc(F)cc4)o3)cc2[nH]1	33*	-6	-2	1	-1
N#Cc1cccc(NC(=O)c2ccc3c(c2)N(Cc2cccc(Cl)c2)C(=O)c2ccccc2S3(=O)=O)c1	7	-7	-4	2	31*
O=C(O)Cc1ccc(NC(=S)NCc2ccco2)cc1	1	-40*	-2	0	-5
C=CCc1ccccc1OCc1nc2ccc(C)cc2[nH]1	21	-37*	-2	-1	7
COc1ccc(CC(=O)N2CCc3ccccc32)cc1	4	-1	-2	-1	10
CCOC(=O)c1c(C)[nH]c(C)c1S(=O)(=O)NCC(=O)Nc1cc(C)ccc1OC	4	-7	-2	-1	-4
COc1ccc(C2N(C(C)=O)CCCN2S(=O)(=O)c2ccc(C)cc2)cc1 (stereo unspecified)	0	1	-7	0	-1
COc1ccc(Br)cc1CN1CCCC(C(=O)N2CCCCCC2)C1 (stereo unspecified)	5	-34*	-6	0	-3
O=C(O)/C=C/c1cccnc1	1	-80*	-4	1	-1
CSc1ncccc1C(=O)Nc1ccc(S(=O)(=O)NC2=NCCCCC2)cc1	3	-54*	-4	0	-10
Cn1c(CNC(=O)CSc2nc(-c3ccccc3F)nc3cc(=O)[nH]n23)nc2ccccc21	0	-58*	-4	0	-3
SMILES	D1 agonist	D1 antag	D1 potentiator	TRHR agonist	TRHR PAM
Cc1nc2scc(C)n2c(=O)c1S(=O)(=O)N1CCN(c2ccccc2)CC1	-4	-4	-3	0	-1
CCc1ccccc1N(CC)C(=O)CCc1nc(-c2ccc(C)cc2)no1	34*	-3	-7	0	3
CC1CCC(=NNc2ccc(C(F)(F)F)cc2[N+](=O)[O-])CC1 (stereo unspecified)	4	7	1	0	-1
Cn1nnnc1Sc1ncnc2scc(-c3cccc(C#N)c3)c12	1	-1	-3	-1	-5
Cc1nnc(SCc2ccc(C(=O)O)cc2)s1	-1	-8	1	2	-9
CCOc1ccc(NS(=O)(=O)c2ccc(C(=O)NCC3(N4CCCCC4)CCCCC3)cc2)cc1	31*	12	-1	9	-4
CN1CCC(NC(=O)c2cc(-c3cccc(Br)c3)nc3ccccc23)CC1	38*	-35*	-10	1	3
CCOc1ccc(CN(C(=O)c2nc(SC)ncc2Cl)C2CCS(=O)(=O)C2)cc1 (stereo unspecified)	-2	4	-1	0	-3
c1ccc(-n2ncc3c(NCCN4CCCCC4)ncnc32)cc1	5	1	-3	1	3
O=C(CN1C(=O)CCc2cc(S(=O)(=O)N3CCOCC3)ccc21)Nc1cccc(C(F)(F)F)c1	-2	7	0	2	-8
CCOC(=O)CNc1nc(Cl)nc(NC(C)(C)C)n1	2	-17	-4	0	-7
CC(C)(C)n1nnnc1C(c1cccnc1)N1CCN(c2ccccn2)CC1 (stereo unspecified)	31*	-60*	-3	2	2
Cc1ccccc1NC(=O)CSc1ccc(-c2ccco2)nn1	4	-71*	-9	0	-6
Cc1nc(Cl)c(S(N)(=O)=O)c(C)c1Cl	2	-2	-9	1	-4
NS(=O)(=O)c1ccc(N=Nc2ccc(O)c3ncccc23)cc1	5	3	-1	-2	10
Cc1cc(C)c2c(n1)SCCN2C(=O)Nc1ccc(C(=O)Nc2ccc(C(C)C)cc2)cc1	4	-15	-2	1	8
O=CNC1CCCc2c1[nH]c1ccc(Cl)cc21 (stereo unspecified)	2	-37*	-2	-1	-3
COC(=O)c1cccc(NC(=O)Nc2ccc(Cl)c(Cl)c2)c1	11	-19	-6	0	3
Cc1nccc(-c2cc(-c3ccc(Cl)cc3Cl)no2)n1	1	-14	-5	0	33*
COc1ccc(NS(=O)(=O)c2c(C)n(C)c(=O)n(C)c2=O)cc1OC	0	-31*	0	0	-1
Cc1ccc(CNC(=O)CN2CCCN(Cc3ccc(F)cc3)S2(=O)=O)cc1	4	2	0	-1	-3
Cc1ccc(S(=O)(=O)N(C)C)cc1NC(=O)CSc1nnnn1-c1ccc(O)cc1	3	-8	-1	2	1
O=C(NNC(=S)NC1CCCCC1)c1sc2ccccc2c1Cl	3	2	-10	1	1
COc1ccc(N2CCN(C(=O)COC(=O)CCOc3ccc(C)cc3)CC2)cc1	11	-31*	-10	0	3
